In PubChem BioAssay (EPA / NIEHS):
The source made the active and inactive calls. Rule for the calls: active = hit-call score of the fitted dose curve at least 0.9, where 1 is the maximum; inactive = score below 0.9.

Assays:
[1] = read-out: Epidermal growth factor receptor (EGFR), EGFR (gene 1956); assay: BSK_hDFCGF_EGFR: BioMAP Diversity Plus: hDFCGF Assay for Epidermal growth factor receptor (EGFR) Biomarker Activity (AID 2283057); conditions: primary human foreskin fibroblasts; actives raise or lower the signal
In short: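 Cell-based multiplexed assay in primary human foreskin fibroblasts. EGFR is read by ELISA 24 h after treatment and compared with DMSO controls.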

[2] = read-out: Interleukin-8 (IL8), CXCL8 (gene 3576); assay: BSK_hDFCGF_IL8: BioMAP Diversity Plus: hDFCGF Assay for Interleukin-8 (IL8) Biomarker Activity (AID 2283058); conditions: primary human foreskin fibroblasts; actives raise or lower the signal
In short: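 IL-8 levels read by ELISA at 24 hours after dosing human skin fibroblast cultures. Parallel SRB staining assessed overt cytotoxicity, and gain or loss of signal was fitted against DMSO control.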

[3] = BSK_hDFCGF_Proliferation: Cell Proliferation Assessment in the BioMAP Diversity Plus: hDFCGF Assay (AID 2283059); conditions: primary human foreskin fibroblasts;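 note: curves fitted for both rise and fall of signal versus DMSO baseline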
In short: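 This proliferation readout used SRB total-protein staining of human foreskin fibroblasts […], normalized to DMSO with bidirectional curve fitting.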

[4] = BSK_hDFCGF_SRB: Viability Assessment in the BioMAP Diversity Plus: hDFCGF Assay (AID 2283061); conditions: primary human foreskin fibroblasts;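 note: cells exposed to compound for 24 h before the read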
In short: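 Viability was read as total protein: after 10% TCA fixation, wells were stained with 0.1% sulforhodamine B and read at 560 nm. Primary human foreskin fibroblasts were dosed for 24 h, with bidirectional fitting versus DMSO.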

[5] = read-out: TIMP metallopeptidase inhibitor 1 (TIMP1), TIMP1 (gene 7076); assay: BSK_hDFCGF_TIMP1: BioMAP Diversity Plus: hDFCGF Assay for TIMP metallopeptidase inhibitor 1 (TIMP1) Biomarker Activity (AID 2283062); conditions: primary human foreskin fibroblasts; actives raise or lower the signal
In short: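 TIMP-1 measured by ELISA 24 h after chemical dosing of primary human skin fibroblasts, with gain or loss fitted relative to DMSO. Parallel SRB staining (560 nm) monitored overt cytotoxicity.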

[6] = read-out: Monokine induced gamma interferon (MIG), CXCL9 (gene 4283); assay: BSK_hDFCGF_MIG: BioMAP Diversity Plus: hDFCGF Assay for Monokine induced gamma interferon (MIG) Biomarker Activity (AID 2283063); conditions: primary human foreskin fibroblasts; actives raise or lower the signal
In short: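 Human primary foreskin fibroblasts in the hDFCGF system, exposed to test chemical for 24 h; MIG measured by ELISA. Bidirectional curve fitting against DMSO negative control as activity baseline.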

[7] = read-out: Matrix Metallopeptidase 1 (MMP1), MMP1 (gene 4312); assay: BSK_hDFCGF_MMP1: BioMAP Diversity Plus: hDFCGF Assay for Matrix Metallopeptidase 1 (MMP1) Biomarker Activity (AID 2283064); conditions: primary human foreskin fibroblasts; actives raise or lower the signal
In short: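 Human foreskin fibroblasts exposed to chemical for 24 h; MMP1 detected by ELISA, with DMSO as baseline for bidirectional fitting.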

[8] = read-out: Vascular cell adhesion molecule 1 (VCAM1), VCAM1 (gene 7412); assay: BSK_hDFCGF_VCAM1: BioMAP Diversity Plus: hDFCGF Assay for Vascular cell adhesion molecule 1 (VCAM1) Biomarker Activity (AID 2283065); conditions: primary human foreskin fibroblasts; actives raise or lower the signal;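 for AC50: VCAM-1 protein level quantified by ELISA after 24 h chemical exposure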
In short: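 ELISA readout of VCAM-1 on human dermal fibroblast primary cultures, 24 h after chemical exposure. Gain or loss of signal fitted in both directions against DMSO baseline.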

[9] = read-out: Plasminogen activator inhibitor-1 (PAI1), SERPINE1 (gene 5054); assay: BSK_hDFCGF_PAI1: BioMAP Diversity Plus: hDFCGF Assay for Plasminogen activator inhibitor-1 (PAI1) Biomarker Activity (AID 2283066); conditions: primary human foreskin fibroblasts; actives raise or lower the signal
In short: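 Human skin fibroblast cultures receive chemical for 24 h before PAI-1 is measured by ELISA; signal changes are fitted bidirectionally against DMSO-treated wells.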

[10] = read-out: Interferon-gamma inducible Protein 10 (IP10), CXCL10 (gene 3627); assay: BSK_KF3CT_IP10: BioMAP Diversity Plus: KF3CT Assay for Interferon-gamma inducible Protein 10 (IP10) Biomarker Activity (AID 2283068); conditions: primary human keratinocytes with fibroblasts; actives raise or lower the signal
In short: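 Signal is secreted/surface IP-10 by ELISA in a human primary skin co-culture of keratinocytes and foreskin fibroblasts, taken 24 h post-dosing; DMSO served as negative control.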

[11] = BSK_KF3CT_SRB: Viability Assessment in the BioMAP Diversity Plus: KF3CT Assay (AID 2283069); conditions: primary human keratinocytes with fibroblasts;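 note: read 24 h after compound addition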
In short: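 Overt cytotoxicity is assessed as total protein by sulforhodamine B staining in parallel human skin co-cultures at 24 h after dosing. DMSO serves as negative control and baseline.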

[12] = read-out: Interleukin-1 alpha (IL1a), IL1A (gene 3552); assay: BSK_KF3CT_IL1a: BioMAP Diversity Plus: KF3CT Assay for Interleukin-1 alpha (IL1a) Biomarker Activity (AID 2283070); conditions: primary human keratinocytes with fibroblasts; actives raise or lower the signal
In short: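 Readout is IL-1a level by ELISA, compared bidirectionally with DMSO as baseline. Cells: human keratinocytes co-cultured with foreskin fibroblasts, harvested 24 h post-dose.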

[13] = read-out: Matrix Metallopeptidase 9 (MMP9), MMP9 (gene 4318); assay: BSK_KF3CT_MMP9: BioMAP Diversity Plus: KF3CT Assay for Matrix Metallopeptidase 9 (MMP9) Biomarker Activity (AID 2283074); conditions: primary human keratinocytes with fibroblasts; actives raise or lower the signal;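 for AC50: MMP9 protein level quantified by ELISA in the co-culture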
In short: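 Values come from bidirectional fitting relative to DMSO of MMP-9 levels, which were measured by ELISA. Measurements were taken 24 h after chemical dosing of a keratinocyte and foreskin fibroblast co-culture.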

[14] = read-out: urokinase plasminogen activator (uPA), PLAU (gene 5328); assay: BSK_KF3CT_uPA: BioMAP Diversity Plus: KF3CT Assay for urokinase plasminogen activator (uPA) Biomarker Activity (AID 2283075); conditions: primary human keratinocytes with fibroblasts; actives raise or lower the signal
In short: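 Values derive from bidirectional fitting against DMSO controls. Keratinocyte/foreskin fibroblast co-cultures received chemical; 24 h later uPA was detected by ELISA, with SRB total-protein staining in parallel wells for overt cytotoxicity.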

[15] = read-out: CD40, CD40 (gene 958); assay: BSK_LPS_CD40: BioMAP Diversity Plus: LPS Assay for CD40 Biomarker Activity (AID 2283076); conditions: primary human HUVEC with PBMC; actives raise or lower the signal
In short: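 In the LPS system of human endothelial cells with peripheral blood mononuclear cells, CD40 levels were read by ELISA 24 h post-treatment. Signal changes in either direction were fitted against the DMSO baseline, with parallel SRB protein staining.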

[16] = BSK_LPS_SRB: Viability Assessment in the BioMAP Diversity Plus: LPS Assay (AID 2283079); conditions: primary human HUVEC with PBMC;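 note: total protein by sulforhodamine B absorbance as a cytotoxicity measure; measured one day after compound addition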
In short: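 SRB viability endpoint: cells fixed with 10% TCA, stained with 0.1% SRB, read at 560 nm, 24 h post-dose. HUVEC/PBMC co-culture; signal change in either direction scored relative to DMSO.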

[17] = read-out: Tumor necrosis factor (Homo sapiens) (UniProt P01375); assay: BSK_LPS_TNFa: BioMAP Diversity Plus: LPS Assay for Tumour Necrosis Factor alpha (TNFa) Biomarker Activity (AID 2283085); conditions: primary human HUVEC with PBMC; actives raise or lower the signal;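 for AC50: TNFa protein level quantified by ELISA in the co-culture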
In short: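 ELISA-based TNFa endpoint in a human endothelial–PBMC co-culture sampled 24 h post-exposure. Curves were fitted in both directions using DMSO as baseline of activity.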

[18] = read-out: Vascular cell adhesion molecule 1 (VCAM1), VCAM1 (gene 7412); assay: BSK_LPS_VCAM1: BioMAP Diversity Plus: LPS Assay for Vascular cell adhesion molecule 1 (VCAM1) Biomarker Activity (AID 2283086); conditions: primary human HUVEC with PBMC; actives raise or lower the signal
In short: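 Measured by ELISA: VCAM-1 in LPS-activated HUVEC/PBMC co-cultures 24 h after treatment. Values reflect bidirectional fitting with DMSO as baseline.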

[19] = read-out: Monokine induced gamma interferon (MIG), CXCL9 (gene 4283); assay: BSK_SAg_MIG: BioMAP Diversity Plus: SAg Assay for Monokine induced gamma interferon (MIG) Biomarker Activity (AID 2283092); conditions: primary human HUVEC with PBMC; actives raise or lower the signal
In short: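 Values reflect bidirectional fitting of ELISA-measured MIG against DMSO vehicle, taken 24 h after dosing of a co-culture of human umbilical vein endothelial cells and peripheral blood mononuclear cells.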

[20] = BSK_SAg_PBMCCytotoxicity: PBMC Cytotoxicity Assessment in the BioMAP Diversity Plus: SAg Assay (AID 2283093); conditions: primary human HUVEC with PBMC;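 note: PBMC viability measured as Alamar Blue reduction fluorescence at 546/580 nm; fitted both ways against DMSO so a hit may be loss or gain of signal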;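 for AC50: PBMC superantigen activated with SEB plus TSST-1 one hour after compound addition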
In short: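 Alamar Blue reduction (6 h, 546/580 nm) reports PBMC cytotoxicity after 90 h superantigen activation (SEB, TSST-1; 20 ng/mL final each) with 1 h compound pre-treatment. Gain or loss of signal fitted versus DMSO.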

Measured: AC50

Sequence of Tumor necrosis factor (Homo sapiens) (P01375 whole entry, looked up): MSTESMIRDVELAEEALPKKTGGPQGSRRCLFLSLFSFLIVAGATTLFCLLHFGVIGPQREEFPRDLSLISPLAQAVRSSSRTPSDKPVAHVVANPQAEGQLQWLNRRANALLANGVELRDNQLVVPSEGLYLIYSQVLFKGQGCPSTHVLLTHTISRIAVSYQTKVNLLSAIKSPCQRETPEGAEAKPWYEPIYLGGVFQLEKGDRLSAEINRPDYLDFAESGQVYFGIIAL

O=S(=O)(c1ccccc1)c1ccccc1
inactive: all assays above

COC(C)(C)CCC[C@H](C)C/C=C/C(C)=C/C(=O)OC(C)C
active: [3] 31.2 µM | [4] 30.7 µM | [5] 29.8 µM | [6] 33.2 µM | [7] 32.5 µM | [8] 25 µM | [9] 28.4 µM | [10] 33.6 µM | [12] 24.1 µM | [13] 29 µM | [15] 20 µM | [16] 29.5 µM | [17] 32.7 µM | [18] 27.4 µM | [20] 29.7 µM
inactive: [1] | [2] | [11] | [14] | [19]

CC(C)CCCCCCCOC(=O)c1ccccc1C(=O)OCCCCCCCC(C)C
inactive: all assays above

COc1ccc(CO)cc1
inactive: all assays above

CC(C)(C)C(O)C(Oc1ccc(-c2ccccc2)cc1)n1cncn1 (stereo not given)
active: [12] 33 µM | [13] 28 µM
inactive: all other assays above

CC(=O)/C=C/c1ccccc1
active: [15] 20 µM | [18] 20 µM
inactive: all other assays above

CCc1cc(C)cc(CC)c1-c1c(OC(=O)C(C)(C)C)n2n(c1=O)CCOCC2
active: [3] 25.2 µM | [4] 31.5 µM | [9] 3.97 µM | [18] 3.97 µM
inactive: all other assays above
